Reference: PubChem BioAssay (NCI)
About 79,000 compounds went through this panel and 15% of them were active in at least one assay; those are over-represented in the sample as a whole. Active and inactive are the calls of the source. No stated cut-off is given here; in the data, active means growth inhibition above about 70%; inactive means the rest.

Key:
[1] = NCI Yeast Anticancer Drug Screen. Data for the rad50 strain (AID 155);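 further: 0% = growth of vehicle-only cultures of the same strain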; conditions: S. cerevisiae rad50 strain growth inhibition; at 50.0 µM; active compounds read high
Outline: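 Cells are treated with compound, grown, and their growth is then scored against vehicle-only cultures of the same repair-deficient yeast strain.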

[2] = NCI Yeast Anticancer Drug Screen. Data for the mec2-1 strain (AID 157); conditions: S. cerevisiae mec2-1 strain, at 50.0 µM, active compounds read high
Outline: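 Using mec2-1 yeast: add compound, measure growth, express inhibition versus vehicle-treated cultures.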

[3] = NCI Yeast Anticancer Drug Screen. Data for the sgs1 mgt1 strain (AID 161);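 further: 0% = growth of cultures given vehicle only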; conditions: S. cerevisiae sgs1 mgt1 strain, at 50.0 µM, active compounds read high
Outline: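 Yeast cells carrying a defined DNA-repair defect were exposed to test compounds. Growth inhibition was measured relative to vehicle-treated controls.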

[4] = NCI Yeast Anticancer Drug Screen. Data for the cln2 rad14 strain (AID 165);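 further: 0% = growth equal to vehicle treated cultures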; conditions: S. cerevisiae cln2 rad14 strain, at 50.0 µM, active compounds read high
Outline: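 Yeast strain cln2 rad14, bearing defects in cell cycle control and DNA repair, serves as the test system; values reflect growth inhibition compared with vehicle.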

[5] = NCI Yeast Anticancer Drug Screen. Data for the bub3 strain (AID 167); conditions: S. cerevisiae bub3 mutant strain, at 50.0 µM, active compounds read high
Outline: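 Part of a panel of yeast mutants defective in DNA damage repair or cell cycle regulation. Each strain is grown with compound, and inhibition is calculated relative to solvent-treated cultures.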

[6] = NCI Yeast Anticancer Drug Screen. Data for the mlh1 rad18 strain (AID 175); conditions: S. cerevisiae mlh1 rad18 strain growth inhibition; at 50.0 µM; active compounds read high
Outline: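 Steps: expose repair-defective yeast to compound; measure growth; express inhibition against vehicle-treated controls.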

Measured: growth inhibition

CCOC(=O)c1ccc(NC(=O)Nc2cc(C(F)(F)F)ccc2Cl)cc1
active: [1] 89.2% | [3] 92.9% | [4] 92.2% | [5] 86.7% | [6] 94%
inactive: [2] 28.3%

CC(=O)C(CN1CCOCC1)C(C)(C)O (stereo not given)
inactive: [1] 2.9% | [2] 31.8% | [3] 15.6% | [4] -6.35% | [5] 2.8% | [6] 12.4%

COc1ccc(/C=N\NC(=O)N/N=C/c2ccc(OC)c(Br)c2)cc1Br
inactive: [1] 44.3% | [2] 39.7% | [3] 44.6% | [4] 49.5% | [5] 39.2%
active: [6] 71.7%

CCN(CC)C1=Nc2ccccc2N(c2ccccc2)C(=S)C1
inactive: [1] 46.9% | [2] 25.5% | [3] 30.1% | [4] 13.9% | [5] 36.2% | [6] 51.2%

COc1ccc(NC(=O)Oc2cccc(NC(C)=O)c2)c(OC)c1
inactive: [1] 13.8% | [2] 8.7% | [3] 10.1% | [4] 4.35% | [5] 12.4% | [6] 8.65%

C/C(=N\OC(=O)c1c(-c2c(Cl)cccc2Cl)noc1C)c1ccccc1O
inactive: [1] 1.5% | [2] -23.4% | [3] -1.6% | [4] 12.2% | [5] -21.9% | [6] -4.75%

COc1ccc(C(=O)c2ccc(OC)c3ccccc23)c2ccccc12
inactive: [1] -7.3% | [2] -5.8% | [3] -1.2% | [4] -22.9% | [5] 3.35% | [6] 4.25%

N#CC(CC(=O)O)=C(c1ccccc1)c1ccccc1
inactive: [1] -6.75% | [2] -22.2% | [3] -20.5% | [4] 11.7% | [5] -50.8% | [6] 8.95%

O=C(C[n+]1ccccc1Br)c1ccc(I)cc1
inactive: [1] -32.9% | [2] 2% | [3] 10.3% | [4] -6.95% | [5] 17.1% | [6] 29.9%

O=C(O)CCSSCCC(=O)O
inactive: [1] 7.25% | [2] 6.5% | [3] 10.8% | [4] -1.65% | [5] -4.1% | [6] 10.8%

CC(C)CCCC(C)C1CCC2C3CCC4CC(O)C5(CC4(C)C3CCC12C)SCCS5 (stereo not given)
inactive: [1] 41% | [2] 10.9% | [3] 15.1% | [4] 18.4% | [5] -6.35% | [6] 18.4%

COc1nc2[nH]c(C)cc(=O)c2c2ccccc12
inactive: [1] 16.4% | [2] 14.8% | [3] 1.45% | [4] -26.8% | [5] -7% | [6] 2.8%

COc1nc(SC)nc2[nH]ccc12
inactive: [1] -1% | [2] 9.75% | [3] -4.2% | [4] -6.6% | [5] -6.35% | [6] -9.1%

COc1ccc(C2CC(C)(O)Oc3cc4c(cc32)OCO4)cc1 (stereo not given)
inactive: [1] 47.5% | [2] 26.3% | [3] 13.7% | [4] 43.6% | [5] 44.9% | [6] 27.1%

O=C(c1nc2ccc(Cl)cc2[nH]c1=O)C(O)c1ccc2c(c1)OCO2 (stereo not given)
inactive: [1] -10.9% | [2] -10.2% | [3] -3.85% | [4] 21.1% | [5] -13.2% | [6] 5.2%

O=C(O)CCN1CCCS(=O)(=O)C1=O
inactive: [1] 11.8% | [2] 8% | [3] -0.35% | [4] 9% | [5] -0.85% | [6] -5.3%

COC(=O)CCNC(=O)OCc1ccccc1
inactive: [1] 14.6% | [2] 30% | [3] -16.7% | [4] 26.6% | [5] -49.6% | [6] -75%

CC(C)(C)C(=O)/C=C/c1ccc(Oc2ccccc2)cc1
inactive: [1] 27.8% | [2] -28.7% | [3] 4.05% | [4] -15.6% | [5] -19.8% | [6] -20.8%

C/C(CC(=O)Nc1ccc(NC(=O)/C(C)=N/NS(=O)(=O)c2ccc(C)cc2)cc1)=N\NS(=O)(=O)c1ccc(C)cc1
inactive: [1] 16.2% | [2] 2.95% | [3] -12.8% | [4] -6.35% | [5] -0.9% | [6] 27.1%

Cc1ccc(S(=O)(=O)OC2C3OC(C)(C)OC3OC2C2CSC(=S)S2)cc1 (stereo not given)
inactive: [1] 0.3% | [2] -6.6% | [3] 10.1% | [4] -12.8% | [5] -25.3% | [6] 4%

CC(C)NC(=O)c1ccc(CBr)cc1
inactive: [1] 0.8% | [2] 9.05% | [3] -10.1% | [4] 9.8% | [5] 10.4% | [6] 14.3%

O=C(OCC1OC(OC(=O)c2ccccc2)C(O)C1OC(=O)c1ccccc1)c1ccccc1 (stereo not given)
inactive: [1] 45.2% | [2] 15.7% | [3] 19.3% | [4] 38.2% | [5] 35.7% | [6] 49.5%

COCCc1ccncc1
inactive: [1] -0.85% | [2] -35.3% | [3] -31.3% | [4] -6.45% | [5] -15.8% | [6] -7.9%

CC1=NN(c2nc(N)nc(CO)n2)C(C)(C)C1
inactive: [1] 12.2% | [2] 5.75% | [3] 3.2% | [4] 5.55% | [5] 1% | [6] -72.5%

c1ccn2c(CCc3nnc4ccccn34)nnc2c1
inactive: [1] -1.75% | [2] -8.4% | [3] -6.35% | [4] -18.3% | [5] -1.9% | [6] -13.1%

O=C(O)c1ccc(C(=O)Nc2cccc3ccccc23)c(C(=O)O)c1
inactive: [1] -6.9% | [2] 8.4% | [3] -11.9% | [4] 6.35% | [5] 3.55% | [6] -10.2%

CCCC(C)C(=O)OCCOCC (stereo not given)
inactive: [1] 4.55% | [2] 2.8% | [3] -1.5% | [4] -32.4% | [5] 9.3% | [6] 49.9%

CC(C)=C1C(=O)N(C)C(=O)C1C(N)=O (stereo not given)
inactive: [1] 0.1% | [2] 1.85% | [3] -15.9% | [4] -6.05% | [5] 2.85% | [6] 11.4%

CN(C)CC1CCC/C1=N/OC(=O)c1ccccc1 (stereo not given)
inactive: [1] 6.85% | [2] -6.7% | [3] -20% | [4] -17.9% | [5] -6.4% | [6] 16.9%

CCC1=C[C@H]2CN(CCc3c([nH]c4ccccc34)[C@@](C(=O)OC)(c3cc4c(cc3OC)N(C)[C@H]3C(C(=O)OC)=C[C@]5(CC)C=CCN6CC[C@]43[C@@H]65)C2)C1
inactive: [1] -14.7% | [2] -14.4% | [3] -4.75% | [4] -13.5% | [5] -0.8% | [6] -18.9%

CC(=O)C1=C(O)C(CSCc2ccccc2)NC1=O (stereo not given)
inactive: [1] 10.8% | [2] 0.65% | [3] 5.95% | [4] -2.9% | [5] 15.1% | [6] 15.2%

Cc1ccc2c(c1)C(O)(CC(=O)c1ccccc1)C(=O)N2 (stereo not given)
inactive: [1] 35.4% | [2] 0.55% | [3] 7% | [4] -47.9% | [5] -6.6% | [6] 1.35%

CSCCC(NC(=O)c1ccccc1)C(=O)O (stereo not given)
inactive: [1] -2.95% | [2] -15% | [3] 1.35% | [4] 3.85% | [5] 3.3% | [6] -10.6%

N#CCOc1ccc(Cl)cc1
inactive: [1] -10.7% | [2] -16.2% | [3] -13.1% | [4] -53.2% | [5] 1.8% | [6] -3.65%

CSc1[nH]c2ncnc(Cl)c2c1C#N
inactive: [1] 23.6% | [2] 10.3% | [3] 15.9% | [4] -21.8% | [5] -27.3% | [6] 21.7%

O=C1C=CC2(C=C1)OCC(=O)O2
inactive: [1] 6.15% | [2] 10.2% | [3] 3.25% | [4] 4.65% | [5] -3.1% | [6] 0.5%

CCOC(=O)c1c2cccccc-2nc1Nc1cccc2c(C)ccnc12
inactive: [1] 11.7% | [2] -21% | [3] -2.8% | [4] 9.7% | [5] -16.1% | [6] 5.55%

O=C1/C(=C/c2ccc(O)cc2)CCC/C1=C\c1ccc(O)cc1
inactive: [1] 3.9% | [2] 1.85% | [3] 5.2% | [4] 23.1% | [5] -7.05% | [6] 1.45%

NC1(C(=O)O)CCCCC1
inactive: [1] -11.3% | [2] -7.5% | [3] -30.7% | [4] -34.7% | [5] -12.9% | [6] -18.4%

O=C(OCc1ccccc1)/C(c1ccccc1)=[N+]1/C(=S)Nc2ccc([N+](=O)[O-])cc21
inactive: [1] 3% | [2] -5% | [3] 1.6% | [4] 3.8% | [5] 13.9% | [6] 7.9%
